High-throughput results as filed in PubChem.
AMA1 RON2 block = qHTS for Inhibitors of AMA1-RON; Towards Development of Antimalarial Drug Lead: Primary Screen | Plasmodium falciparum AMA1 (3D7) - RON2 peptide interaction | AlphaScreen AMA1-biotinylated RON2 peptide binding | Potency, µM (titrated, usually from 58.2 µM), for inactives: at the top dose activity change, negative = inhibition, hits mostly inhibitors | actives 0.2% (n = 360,000) | AID 720542, 2013;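 further: 0% = vehicle wells and -100% = peptide control; nearly all actives have a fitted effect of over 45% in size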
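AMA1 (3D7) with his tag at 25 nM final met compounds first, then biotinylated RON2 peptide at 25 nM; detection used donor plus acceptor beads, 10 µg/mL apiece, read by AlphaScreen after 30 min at room temperature.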
Pf growth 48h = Primary qHTS for delayed death inhibitors of the malarial parasite plastid, 48 hour incubation; Potency, µM (series often up to 28.7 µM), inactives show at the top dose activity change, negative = inhibition, hits mostly inhibitors; actives 5.9% (n = 310,000); P. falciparum luciferase growth in erythrocytes, 48 h; further: on the % scale 0 is the no-effect control and ±100 the full control effect
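Here the parasites carry a stable luciferase gene and grow inside erythrocytes in Albumax-based RPMI medium with compound for one erythrocytic cycle. Activity is scored as loss of luminescent signal.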
SARS PLpro yeast = qHTS of Yeast-based Assay for SARS-CoV PLP. S. cerevisiae expressing SARS-CoV PLpro, growth rescue. actives 0.19% (n = 330,000). Potency, µM (titrated, usually from 32.9 µM), without a hit: top-dose activity, positive = growth rescue, usual class: activators; calls by dose curve; further: 0% is about no effect; nearly all actives have a fitted effect of over 55% in size
Pf growth 96h = Primary qHTS for delayed death inhibitors of the malarial parasite plastid, 96 hour incubation | P. falciparum luciferase reporter growth, 96 h | Potency, µM (highest dose often 28.7 µM), inactives show at the highest dose activity change, negative = inhibition, actives largely listed as inhibitors | actives 6.9% (n = 320,000) | AID 504834, 2011; further: on the % scale 0 is the no-effect control and ±100 the full control effect
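Compounds incubated with erythrocytes infected by luciferase-expressing P. falciparum (2% hematocrit, 0.05% parasitemia final) for 96 hours, 37 C in 5% CO2. Growth inhibition scored as decreased luciferase luminescence.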
* = called active by the depositor; [ ] = dose if it differs, or a comment. In the library only some 9.4% were active in any assay of this set; here they are far more common. Unless noted, the call rests on the fitted dose curve; in most records, active means well fitted curve in the direction sought with a large enough effect; inconclusive means small, poorly fitted or top-dose-only effect, or another doubt; inactive means no such curve, though single readings can be large; an effect the other way counts as inactive or inconclusive. Potency means the concentration at half of the fitted maximal effect.

For Clc1ccc(SCc2cc(N3CCOCC3)nc(-c3ccccn3)n2)cc1 the results were AMA1 RON2 block 65%, Pf growth 48h inconclusive, SARS PLpro yeast 0% and Pf growth 96h inconclusive.
O=C(O)c1cc2ccc3ccccc3c2[nH]1 was read as AMA1 RON2 block 0%, SARS PLpro yeast -2% and Pf growth 96h 3%.
Screening Cc1cccc(C(=O)N2CCN(c3ncnc4c3cnn4-c3ccccc3)CC2)c1 returned AMA1 RON2 block 21%, Pf growth 48h 9.3µM*, SARS PLpro yeast 18% and Pf growth 96h -15%.
Cc1ccc(C(=O)CC(=O)c2ccc(C)cc2O)cc1 was read as AMA1 RON2 block 38%, Pf growth 48h -61%, SARS PLpro yeast -2% and Pf growth 96h 7.4µM*.
Nc1c2c3c(sc2nc(=O)n1N)CCCC3 was read as AMA1 RON2 block 6%, Pf growth 48h 8%, SARS PLpro yeast 0% and Pf growth 96h 6.6µM*.
Cc1ccc2c(C)c(C(=O)N(Cc3ccc(N(C)C)cc3)C3CCS(=O)(=O)C3)oc2c1 (stereo not given) was read as AMA1 RON2 block 18µM*, Pf growth 48h inconclusive, SARS PLpro yeast -13% and Pf growth 96h inconclusive.
For COC(=O)c1cc(S(=O)(=O)N2CCOCC2)c(Cl)cc1N1CCOCC1 the results were AMA1 RON2 block 0%, Pf growth 48h 9% and SARS PLpro yeast -1%.
`CCOC(=O)c1ccccc1NC(=S)N1CCCCC1` gave AMA1 RON2 block -10%, Pf growth 48h 0%, SARS PLpro yeast inconclusive and Pf growth 96h 9.3µM*.
`FC(F)(F)c1cnc(N2CCCN(C(=S)Nc3ccccc3)CC2)c(Cl)c1` gave AMA1 RON2 block 7%, Pf growth 48h 1.7µM*, SARS PLpro yeast -2% and Pf growth 96h 1.9µM*.
`CS(=O)(=O)Nc1ccc(C(=O)Nc2ccccc2C(=O)N2CCCC2)cc1` gave AMA1 RON2 block -3%, Pf growth 48h -5% and SARS PLpro yeast 16µM*.
CCC1=NN(C(=O)c2ccc(C)cc2)C(O)(c2ccc(Br)cc2)C1 (stereo not given) was read as AMA1 RON2 block 24%, Pf growth 48h 11%, SARS PLpro yeast -54% and Pf growth 96h 13µM*.
For CCN(C(=O)COC(=O)c1cccc(S(=O)(=O)N2CCOCC2)c1)C1CCS(=O)(=O)C1 (stereo not given) the results were AMA1 RON2 block -4%, Pf growth 48h -12%, SARS PLpro yeast -1% and Pf growth 96h 14%.
For CCCC(c1nnnn1CS(=O)(=O)c1ccc(C)cc1)N1CCN(c2ccccc2)CC1 (stereo not given) the results were AMA1 RON2 block -4%, Pf growth 48h 12µM*, SARS PLpro yeast 1% and Pf growth 96h 0%.
COCCN(C(=O)COC(=O)c1ccc(-c2ccccc2)cc1)c1c(N)n(Cc2ccccc2)c(=O)[nH]c1=O was read as AMA1 RON2 block 2%[11.6 µM].
`Cc1cc(C)c2c(n1)nn1c(N3CCN(Cc4ccccc4)CC3)cc(C)nc21` gave AMA1 RON2 block 13%, Pf growth 48h -16% and SARS PLpro yeast -3%.
For Cc1ccc(SCC(=O)NCc2ccc(F)cc2)cc1 the results were AMA1 RON2 block 5%, Pf growth 48h 2%, SARS PLpro yeast 0% and Pf growth 96h 2%.
`O=C(OCCCc1cc2ccccc2c(=O)o1)c1ccc(F)cc1` gave AMA1 RON2 block 13%, Pf growth 48h 73%, SARS PLpro yeast -1% and Pf growth 96h 70%.
Screening CC1(C(=O)N2CCC(CC3CC(c4ccc(Cl)cc4)=NO3)(C(=O)NCC3CCCCC3)CC2)CC1 (stereo not given) returned AMA1 RON2 block -2%, Pf growth 48h inconclusive, SARS PLpro yeast 9% and Pf growth 96h 1.5µM*.
Screening CC(C)c1nc(SCC(=O)Nc2ccc(N3CCOCC3)cc2)c2ccccc2n1 returned AMA1 RON2 block 3%, Pf growth 48h inconclusive, SARS PLpro yeast -4% and Pf growth 96h -20%.
`CCCCCC[n+]1c(-c2ccccc2)csc1Nc1ccccc1` gave AMA1 RON2 block -5%, Pf growth 48h 3.3µM*, SARS PLpro yeast -84% and Pf growth 96h inconclusive.
For COc1ccc(-n2c(/C=C3\C(=O)N(C)c4ccccc43)nc3ccccc3c2=O)cc1 the results were AMA1 RON2 block -4%, Pf growth 48h 6.6µM*, SARS PLpro yeast 0% and Pf growth 96h 12µM*.
`CCN(CC)CCCNC(=O)c1cc2c(=O)n(C)c3ccccc3c2n1C` gave AMA1 RON2 block 5%, SARS PLpro yeast 2% and Pf growth 96h 10µM*.
For CCCCOC(=O)Nc1cc(C(=O)OC)ccc1C(=O)OC the results were AMA1 RON2 block 40%, Pf growth 48h 10µM*, SARS PLpro yeast -3% and Pf growth 96h inconclusive.
O=C(Cn1nnc(-c2ccccc2Cl)n1)Nc1cccc(S(=O)(=O)N2CCCC2)c1 was read as AMA1 RON2 block -4% and SARS PLpro yeast 2%.
Screening NC(=O)C1CCN(c2ccc(C(F)(F)F)cc2[N+](=O)[O-])CC1 returned AMA1 RON2 block -5%, Pf growth 48h -2%, SARS PLpro yeast -3% and Pf growth 96h 3%.
O=C(COc1ccc(Nc2ccccc2)cc1)Nc1ccncc1 was read as AMA1 RON2 block inconclusive, Pf growth 48h -6%, SARS PLpro yeast -11% and Pf growth 96h 0%.
Screening CC(NC(=O)CCl)c1ccc(Cl)c(Cl)c1 (stereo not given) returned AMA1 RON2 block -18%, SARS PLpro yeast -3% and Pf growth 96h 3.7µM*.
CC(C)c1ccc(NC2CCCN(C(=O)c3cc(C(C)C)nc(N)n3)C2)cc1 (stereo not given) was read as AMA1 RON2 block -10%, Pf growth 48h 14%, SARS PLpro yeast -4% and Pf growth 96h 15µM*.
For COc1ccc(O[C@H]2C=C[C@@H](c3ccccc3)O[C@@H]2COC(=O)CC/C(C)=N/OC[C@@H](O)[C@H]2O[C@@H]3OC(C)(C)O[C@@H]3[C@H]2O)cc1 the results were Pf growth 48h inconclusive, SARS PLpro yeast 19% and Pf growth 96h inconclusive.
For Cc1ccc(Cl)cc1NC(=S)N(Cc1ccco1)C(C)c1cccs1 (stereo not given) the results were AMA1 RON2 block -1%, Pf growth 48h 15µM*, SARS PLpro yeast 0% and Pf growth 96h inconclusive.
Screening Cn1c(SCCSc2nnc(-c3ccccc3)n2C)nnc1-c1ccccc1 returned Pf growth 48h 0%, SARS PLpro yeast -3% and Pf growth 96h inconclusive.
For Cc1nc2ccccc2n1CC(=O)OCC(=O)N1CCC(C)CC1 the results were AMA1 RON2 block 18% and SARS PLpro yeast -10%.
Screening CC(=O)N1c2ccc(S(=O)(=O)NCC3CCC(C(=O)NC4CCC(C)CC4)CC3)cc2CC1C (stereo not given) returned AMA1 RON2 block 8%, Pf growth 48h 13µM*, SARS PLpro yeast 1% and Pf growth 96h inconclusive.
Screening COC(=O)c1ccccc1OC(=O)c1cc[n+]([O-])cc1 returned AMA1 RON2 block 1%, Pf growth 48h 13%, SARS PLpro yeast -1% and Pf growth 96h inconclusive.
For N#C/C(=C\c1c[nH]c2ccc(Br)cc12)c1ccccn1 the results were AMA1 RON2 block 6%, Pf growth 48h inconclusive, SARS PLpro yeast 2% and Pf growth 96h 9.3µM*.
For COc1cc(/C=C/C(=O)c2ccc(Cl)s2)cc(OC)c1O the results were AMA1 RON2 block 2%, SARS PLpro yeast -29% and Pf growth 96h inconclusive.
